The source made the active and inactive calls. Rule for the calls: active = hit-call score of the fitted dose curve at least 0.9, where 1 is the maximum; inactive = score below 0.9.
Assays:
Conditions in all cases: mRNA level, 48 h; actives raise or lower the signal
[1] = read-out: 3-Hydroxy-3-Methylglutaryl-CoA Synthase 2 (HMGCS2), HMGCS2 (gene 3158); test: LTEA_HepaRG_HMGCS2: Life Technologies and Expression Analysis (LTEA) Assay for 3-Hydroxy-3-Methylglutaryl-CoA Synthase 2 (HMGCS2) using HepaRG (AID 2283504)
In short: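 qRT-PCR read-out of HMGCS2 transcript, normalised to three housekeeping genes, in HepaRG cells after 48 h chemical exposure. Eight-point curves from 100 uM, half-log dilutions, 0.5% DMSO vehicle; gain or loss fitted relative to DMSO baseline.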

[2] = read-out: HGF (gene 3082); test: LTEA_HepaRG_HGF: Life Technologies and Expression Analysis (LTEA) Assay for Hepatocyte Growth Facto (HGF) using HepaRG (AID 2283505)
In short: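 HepaRG, 48 h dosing, 8-pt half-log series from 100 uM in 0.5% DMSO, duplicates. Readout: TaqMan qRT-PCR of HGF mRNA, housekeeping-normalized; bidirectional curve fit vs DMSO baseline.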

[3] = read-out: Intercellular Adhesion Molecule 1 (ICAM1), ICAM1 (gene 3383); test: LTEA_HepaRG_ICAM1: Life Technologies and Expression Analysis (LTEA) Assay for Intercellular Adhesion Molecule 1 (ICAM1) using HepaRG (AID 2283507)
In short: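 HepaRG, 48 h exposure, 8-pt half-log series from 100 uM, 0.5% DMSO vehicle, duplicates. Readout: TaqMan qRT-PCR mRNA, housekeeping-normalized (ACTB/GAPDH/POLR2A). Bidirectional curve fit vs DMSO baseline.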

[4] = read-out: Insulin-like growth factor-binding protein 1 (IGFBP1), IGFBP1 (gene 3484); test: LTEA_HepaRG_IGFBP1: Life Technologies and Expression Analysis (LTEA) Assay for Insulin-like growth factor-binding protein 1 (IGFBP1) using HepaRG (AID 2283508)
In short: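 qRT-PCR mRNA read-out (TaqMan, Fluidigm array), normalised to three housekeeping genes; HepaRG cells, 48 h exposure, 8-pt half-log series from 100 uM, 0.5% DMSO vehicle; bidirectional curve fit vs DMSO baseline.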

[5] = read-out: Interleukin 6 (IL6), IL6 (gene 3569); test: LTEA_HepaRG_IL6: Life Technologies and Expression Analysis (LTEA) Assay for Interleukin 6 (IL6) using HepaRG (AID 2283509)
In short: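 qRT-PCR read-out of IL6 transcript, normalized to three housekeeping genes, after 48 h chemical exposure of HepaRG cells; 8-point half-log series, top 100 uM, 0.5% DMSO vehicle. Bidirectional curve fitting against DMSO baseline.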

[6] = read-out: Interleukin 6 Receptor (IL6R), IL6R (gene 3570); test: LTEA_HepaRG_IL6R: Life Technologies and Expression Analysis (LTEA) Assay for Interleukin 6 Receptor (IL6R) using HepaRG (AID 2283510)
In short: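 HepaRG, 48 h exposure, 8-pt half-log series, top 100 uM, 0.5% DMSO vehicle, duplicates. Read-out: TaqMan qRT-PCR of IL6R transcript, housekeeping-gene normalized. Gain or loss fitted relative to DMSO baseline.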

[7] = read-out: Potassium channel subfamily K member 1 (KCNK1), KCNK1 (gene 3775); test: LTEA_HepaRG_KCNK1: Life Technologies and Expression Analysis (LTEA) Assay for Potassium channel subfamily K member 1 (KCNK1) using HepaRG (AID 2283511)
In short: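 HepaRG, 48 h exposure, 8-pt half-log series top 100 uM, 0.5% DMSO vehicle, duplicates. Readout: KCNK1 transcript by qRT-PCR (Fluidigm array), housekeeping-normalized; bidirectional curve fit relative to DMSO baseline.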

[8] = read-out: Keratin 19 (KRT19), KRT19 (gene 3880); test: LTEA_HepaRG_KRT19: Life Technologies and Expression Analysis (LTEA) Assay for Keratin 19 (KRT19) using HepaRG (AID 2283512)
In short: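 HepaRG, 48 h chemical exposure, 8-pt half-log CRC from 100 uM, 0.5% DMSO vehicle, duplicates. Readout: TaqMan qRT-PCR of KRT19 mRNA, housekeeping-normalized (ACTB/GAPDH/POLR2A). Bidirectional fit vs DMSO baseline.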

[9] = read-out: JUN Transcription Factor, JUN (gene 3725); test: LTEA_HepaRG_JUN: Life Technologies and Expression Analysis (LTEA) Assay for JUN Transcription Factor using HepaRG (AID 2283513)
In short: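 HepaRG, 48 h exposure, 8-pt half-log series top 100 uM, 0.5% DMSO, duplicate. JUN mRNA by qRT-PCR (Fluidigm), housekeeping-normalized (ACTB/GAPDH/POLR2A); bidirectional curve fit vs DMSO baseline.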

[10] = read-out: Lipase C (LIPC), LIPC (gene 3990); test: LTEA_HepaRG_LIPC: Life Technologies and Expression Analysis (LTEA) Assay for Lipase C (LIPC) using HepaRG (AID 2283514)
In short: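 HepaRG, 48 h exposure, 8-pt half-log series from 100 uM in 0.5% DMSO, duplicates. Readout: LIPC mRNA by Fluidigm qRT-PCR, housekeeping-normalized (ACTB/GAPDH/POLR2A). Gain or loss fitted bidirectionally against DMSO baseline.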

[11] = read-out: matrix metalloproteinase-10 (MMP10), MMP10 (gene 4319); test: LTEA_HepaRG_MMP10: Life Technologies and Expression Analysis (LTEA) Assay for matrix metalloproteinase-10 (MMP10) using HepaRG (AID 2283517)
In short: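 Transcript levels come from Fluidigm qRT-PCR normalized to three housekeeping genes, with curves fitted bidirectionally against 0.5% DMSO. Human HepaRG cells were dosed for 48 hours at concentrations up to 100 uM.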

[12] = read-out: MYC, MYC (gene 4609); test: LTEA_HepaRG_MYC: Life Technologies and Expression Analysis (LTEA) Assay for MYC using HepaRG (AID 2283518)
In short: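 qRT-PCR read-out of MYC transcript (Fluidigm TaqMan, housekeeping-normalized) after 48 h chemical exposure of HepaRG cells; eight concentrations, top 100 uM, half-log steps. Bidirectional curve fitting against 0.5% DMSO vehicle baseline.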

[13] = read-out: matrix metalloproteinase-3 (MMP3), MMP3 (gene 4314); test: LTEA_HepaRG_MMP3: Life Technologies and Expression Analysis (LTEA) Assay for matrix metalloproteinase-3 (MMP3) using HepaRG (AID 2283519)
In short: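 qRT-PCR read-out of MMP3 mRNA (normalised to three housekeeping genes) in HepaRG liver cells after 48 h chemical exposure; 8-point half-log series, top 100 uM, 0.5% DMSO vehicle. Bidirectional curve fitting against DMSO baseline.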

[14] = read-out: Paternally Expressed 10 (PEG10), PEG10 (gene 23089); test: LTEA_HepaRG_PEG10: Life Technologies and Expression Analysis (LTEA) Assay for Paternally Expressed 10 (PEG10) using HepaRG (AID 2283520)
In short: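 qRT-PCR read-out: PEG10 mRNA normalised to three housekeeping genes, fitted bidirectionally against 0.5% DMSO vehicle. HepaRG cells received test chemicals for 48 h in serum-free induction medium, 8 points, top 100 uM, half-log steps.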

[15] = read-out: Nuclear factor NF-kappa-B p105 subunit (Homo sapiens) (UniProt P19838); test: LTEA_HepaRG_NFKB1: Life Technologies and Expression Analysis (LTEA) Assay for Nuclear Factor Kappa B Subunit 1 (NFKB1) using HepaRG (AID 2283521);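 note: TaqMan qRT-PCR transcript normalised to ACTB GAPDH and POLR2A housekeeping genes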
In short: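 Differentiated human HepaRG cells were exposed for 48 h in serum-free induction medium to eight concentrations (top 100 uM, half-log steps, 0.5% DMSO), in duplicate. NFKB1 mRNA was measured by TaqMan qRT-PCR, normalized to ACTB/GAPDH/POLR2A, and fitted bidirectionally against DMSO.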

[16] = read-out: Protein phosphatase 2A (PPP2R4), PTPA (gene 5524); test: LTEA_HepaRG_PPP2R4: Life Technologies and Expression Analysis (LTEA) Assay for Protein phosphatase 2A (PPP2R4) using HepaRG (AID 2283522)
In short: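 HepaRG, 48 h exposure, 8-pt half-log series from 100 uM, 0.5% DMSO vehicle, duplicates. Readout: PPP2R4 mRNA, Fluidigm qRT-PCR, housekeeping-normalized. Bidirectional curve fit vs DMSO baseline.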

[17] = read-out: Phosphatase and tensin (PTEN), PTEN (gene 5728); test: LTEA_HepaRG_PTEN: Life Technologies and Expression Analysis (LTEA) Assay for Phosphatase and tensin (PTEN) using HepaRG (AID 2283523)
In short: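 HepaRG, 48 h exposure, 8-pt half-log series from 100 uM top, 0.5% DMSO vehicle, duplicates. Readout: Fluidigm qRT-PCR of PTEN transcript; housekeeping normalization (ACTB, GAPDH, POLR2A). Gain or loss fitted relative to DMSO baseline.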

[18] = read-out: solute carrier (SLC22A1), SLC22A1 (gene 6580); test: LTEA_HepaRG_SLC22A1: Life Technologies and Expression Analysis (LTEA) Assay for solute carrier (SLC22A1) using HepaRG (AID 2283524)
In short: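 qRT-PCR readout (TaqMan, Fluidigm arrays) of SLC22A1 transcript, normalized to three housekeeping genes; bidirectional curve fit relative to 0.5% DMSO vehicle. Differentiated human HepaRG cells, 48 h chemical exposure, top concentration 100 uM, half-log steps, eight points.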

[19] = read-out: NAD(P)H dehydrogenase [quinone] 1 (NQO1), NQO1 (gene 1728); test: LTEA_HepaRG_NQO1: Life Technologies and Expression Analysis (LTEA) Assay for NAD(P)H dehydrogenase [quinone] 1 (NQO1) using HepaRG (AID 2283526)
In short: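 qRT-PCR read-out (Fluidigm TaqMan), normalized to three housekeeping genes, after 48 h chemical exposure of HepaRG cells. Concentrations: eight points, top 100 uM, half-log steps, 0.5% DMSO vehicle. Gain or loss of signal fitted relative to DMSO.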

[20] = read-out: succinate dehydrogenase complex iron sulfur subunit B (SDHB), SDHB (gene 6390); test: LTEA_HepaRG_SDHB: Life Technologies and Expression Analysis (LTEA) Assay for succinate dehydrogenase complex iron sulfur subunit B (SDHB) using HepaRG (AID 2283528)
In short: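 HepaRG, 48 h exposure, 8-pt half-log series from 100 uM in 0.5% DMSO, duplicates. Readout: SDHB mRNA by Fluidigm qRT-PCR vs housekeeping genes; bidirectional fit relative to DMSO.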

Measured: AC50

Sequence of Nuclear factor NF-kappa-B p105 subunit (Homo sapiens) (P19838 whole entry, looked up): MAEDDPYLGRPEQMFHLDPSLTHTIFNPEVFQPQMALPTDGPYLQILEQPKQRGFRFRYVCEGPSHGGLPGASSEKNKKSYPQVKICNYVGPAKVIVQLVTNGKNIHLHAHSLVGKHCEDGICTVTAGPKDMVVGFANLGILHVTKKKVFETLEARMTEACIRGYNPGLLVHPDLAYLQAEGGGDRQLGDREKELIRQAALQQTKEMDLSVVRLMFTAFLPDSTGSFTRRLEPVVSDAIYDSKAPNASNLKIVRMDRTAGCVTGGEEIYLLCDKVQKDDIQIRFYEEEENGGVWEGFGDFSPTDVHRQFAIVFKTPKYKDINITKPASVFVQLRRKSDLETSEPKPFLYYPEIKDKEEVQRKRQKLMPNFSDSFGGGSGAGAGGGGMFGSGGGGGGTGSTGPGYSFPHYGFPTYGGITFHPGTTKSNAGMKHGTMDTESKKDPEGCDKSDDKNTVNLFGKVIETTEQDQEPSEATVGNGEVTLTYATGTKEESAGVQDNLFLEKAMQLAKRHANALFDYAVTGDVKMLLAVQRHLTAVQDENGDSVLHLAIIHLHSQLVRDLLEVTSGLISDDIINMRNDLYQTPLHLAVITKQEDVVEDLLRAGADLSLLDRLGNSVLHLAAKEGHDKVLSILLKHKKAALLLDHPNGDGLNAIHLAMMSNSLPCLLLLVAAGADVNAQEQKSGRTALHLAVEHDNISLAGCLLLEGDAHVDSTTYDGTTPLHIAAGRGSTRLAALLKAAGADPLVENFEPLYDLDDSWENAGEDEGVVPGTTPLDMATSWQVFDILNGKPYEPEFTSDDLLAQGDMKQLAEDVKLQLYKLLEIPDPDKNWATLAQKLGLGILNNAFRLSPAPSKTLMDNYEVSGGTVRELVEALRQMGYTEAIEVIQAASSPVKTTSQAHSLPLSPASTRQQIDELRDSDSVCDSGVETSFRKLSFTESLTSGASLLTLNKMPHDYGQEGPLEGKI

Cc1ccccc1N
inactive: [1] | [2] | [3] | [4] | [5] | [6] | [7] | [8] | [9] | [10] | [11] | [12] | [13] | [14] | [15] | [16] | [17] | [18] | [19] | [20]

CC(C)(C)CC(C)(C)c1ccc(O)cc1
inactive: [1] | [2] | [3] | [5] | [6] | [7] | [9] | [10] | [11] | [12] | [13] | [14] | [15] | [16] | [17] | [18] | [19] | [20]
active: [8] 25.9 µM

CN(C)N=O
inactive: [1] | [2] | [3] | [4] | [5] | [6] | [7] | [8] | [9] | [10] | [11] | [12] | [14] | [15] | [16] | [17] | [18] | [19] | [20]

— PubChem BioAssay (EPA / NIEHS)
